According to PubChem BioAssay (EPA / NIEHS):
Results filed as inconclusive are left out. Activity calls are given as the source filed them. The calls were made as follows: active = hit-call score of the fitted dose curve at least 0.9, where 1 is the maximum; inconclusive = response in the unintended direction; inactive = score below 0.9.

What follows are molecules tested against Estrogen receptor (Homo sapiens) + Estrogen receptor beta (Homo sapiens) (UniProt P03372+Q92731) (assay: OT_ER_ERaERb_0480: Odyssey Thera (OT) 8-hour HEK293T Protein-Complementation Assay for Estrogen Receptor-alpha/-beta Heterodimer (AID 2283352)).
Method in brief: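 Human HEK293T cells were treated for 8 hours and receptor heterodimerisation was detected through reconstitution of a fluorescent reporter split between ER-alpha and ER-beta ligand-binding domains. Activity was analysed as gain of signal against DMSO.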

Sequence of Estrogen receptor (Homo sapiens) + Estrogen receptor beta (Homo sapiens) (P03372 whole entry, looked up, the tested form may be a part): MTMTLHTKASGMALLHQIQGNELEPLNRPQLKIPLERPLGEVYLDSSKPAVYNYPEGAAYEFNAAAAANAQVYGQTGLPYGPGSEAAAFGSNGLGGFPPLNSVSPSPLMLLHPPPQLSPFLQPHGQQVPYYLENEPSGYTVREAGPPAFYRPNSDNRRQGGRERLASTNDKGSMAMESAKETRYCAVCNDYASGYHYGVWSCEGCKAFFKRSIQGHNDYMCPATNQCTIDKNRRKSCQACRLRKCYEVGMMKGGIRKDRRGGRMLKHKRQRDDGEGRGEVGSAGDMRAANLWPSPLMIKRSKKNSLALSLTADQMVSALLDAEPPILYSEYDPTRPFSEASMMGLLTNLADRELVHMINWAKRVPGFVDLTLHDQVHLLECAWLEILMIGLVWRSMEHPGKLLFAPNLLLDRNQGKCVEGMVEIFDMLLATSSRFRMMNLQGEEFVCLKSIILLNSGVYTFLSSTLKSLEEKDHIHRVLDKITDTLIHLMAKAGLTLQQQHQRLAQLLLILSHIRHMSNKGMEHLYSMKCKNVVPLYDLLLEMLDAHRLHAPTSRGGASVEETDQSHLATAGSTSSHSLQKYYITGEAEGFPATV
Sequence of Estrogen receptor (Homo sapiens) + Estrogen receptor beta (Homo sapiens) (Q92731 whole entry, looked up, the tested form may be a part): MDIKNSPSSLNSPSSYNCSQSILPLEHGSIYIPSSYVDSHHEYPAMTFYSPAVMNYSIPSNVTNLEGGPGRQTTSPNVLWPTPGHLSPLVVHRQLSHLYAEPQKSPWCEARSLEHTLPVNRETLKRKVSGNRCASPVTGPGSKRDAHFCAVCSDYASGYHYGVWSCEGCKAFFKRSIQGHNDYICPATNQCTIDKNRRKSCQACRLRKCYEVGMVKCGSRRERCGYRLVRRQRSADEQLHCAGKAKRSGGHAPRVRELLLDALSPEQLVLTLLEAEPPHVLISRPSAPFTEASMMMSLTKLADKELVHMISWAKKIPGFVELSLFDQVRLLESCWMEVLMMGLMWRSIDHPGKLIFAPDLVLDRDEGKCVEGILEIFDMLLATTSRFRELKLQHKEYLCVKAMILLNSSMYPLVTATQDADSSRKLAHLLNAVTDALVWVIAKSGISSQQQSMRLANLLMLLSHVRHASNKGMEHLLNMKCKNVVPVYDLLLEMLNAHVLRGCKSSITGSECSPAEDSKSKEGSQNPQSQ

| Compound | outcome | AC50 |
| --- | --- | --- |
| CCCCc1ccc2c(n1)[C@@H](c1ccc(OC)cc1C[C@H](C)C(=O)O)[C@H](C(=O)O)[C@H]2c1ccc2c(c1)OCO2 | inactive | – |
| O=C(O)Cc1ccccc1Nc1c(Cl)cccc1Cl | inactive | – |
| CCCCCCCCCCCC(=O)OC | inactive | – |
| COC(=O)c1ccc(O)cc1 | – | 50 µM (active) |
| COc1cc(-c2nc(NC(=O)c3cc4cc(C)cc(C)c4n3CC(=O)O)sc2CCC2CCCCC2)c(OC)cc1Cl | inactive | – |

What follows are molecules tested against Androgen Receptor/SRC-1 Co-activator, AR (gene 367) (UniProt P10275) (assay: OT_AR_ARSRC1_0480: Odyssey Thera (OT) 8-hour HEK293T Protein-Complementation Assay for Androgen Receptor/SRC-1 Co-activator (AID 2283354);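 also: hits raise the complementation signal above DMSO so AC50 marks enhancers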).
Method in brief: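 HEK293T cells stably expressing AR and SRC-1 fused to Venus YFP fragments, imaged 8 h after dosing. Complementation fluorescence scored as nuclear/cytoplasmic ratio at 488 nm in at least 400 cells per image; gain fitted versus DMSO.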

Sequence of Androgen Receptor/SRC-1 Co-activator, AR (gene 367) (P10275 whole entry, looked up, the tested form may be a part): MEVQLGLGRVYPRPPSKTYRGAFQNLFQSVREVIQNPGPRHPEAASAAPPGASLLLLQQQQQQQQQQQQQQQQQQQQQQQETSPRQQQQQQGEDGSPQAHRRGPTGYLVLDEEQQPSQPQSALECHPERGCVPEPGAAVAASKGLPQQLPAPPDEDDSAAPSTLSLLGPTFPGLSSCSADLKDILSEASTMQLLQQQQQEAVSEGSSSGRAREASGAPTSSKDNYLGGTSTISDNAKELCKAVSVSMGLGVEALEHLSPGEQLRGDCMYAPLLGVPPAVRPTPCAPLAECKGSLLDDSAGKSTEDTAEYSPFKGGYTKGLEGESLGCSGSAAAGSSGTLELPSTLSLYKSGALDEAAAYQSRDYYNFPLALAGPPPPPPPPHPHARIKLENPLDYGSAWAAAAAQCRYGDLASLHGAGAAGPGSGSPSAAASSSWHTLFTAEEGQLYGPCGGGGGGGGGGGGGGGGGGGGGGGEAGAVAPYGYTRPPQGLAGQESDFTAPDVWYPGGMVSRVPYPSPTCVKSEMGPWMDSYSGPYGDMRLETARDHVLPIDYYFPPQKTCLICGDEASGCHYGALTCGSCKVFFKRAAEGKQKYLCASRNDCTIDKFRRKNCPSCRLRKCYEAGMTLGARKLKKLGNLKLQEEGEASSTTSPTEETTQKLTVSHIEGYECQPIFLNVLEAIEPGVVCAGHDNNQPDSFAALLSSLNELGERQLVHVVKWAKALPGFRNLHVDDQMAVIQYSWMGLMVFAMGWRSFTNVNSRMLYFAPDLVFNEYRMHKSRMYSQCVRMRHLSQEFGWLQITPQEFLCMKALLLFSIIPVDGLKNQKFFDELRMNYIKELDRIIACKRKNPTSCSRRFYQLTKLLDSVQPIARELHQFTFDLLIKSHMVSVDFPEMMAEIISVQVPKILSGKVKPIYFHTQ

| Compound | outcome | AC50 |
| --- | --- | --- |
| O=C(O)Cc1ccccc1Nc1c(Cl)cccc1Cl | inactive | – |
| COc1ccc2c(c1)c(CC(=O)O)c(C)n2C(=O)c1ccc(Cl)cc1 | inactive | – |
| CN[C@H]1CC[C@@H](c2ccc(Cl)c(Cl)c2)c2ccc(S(N)(=O)=O)cc21 | – | 19.9 µM (active) |
| Cc1ccc(C)c(O)c1C | inactive | – |
| COc1cc(-c2nc(NC(=O)c3cc4cc(C)cc(C)c4n3CC(=O)O)sc2CCC2CCCCC2)c(OC)cc1Cl | – | 49.1 µM (active) |
